# Source: the supplement of paper PMC7156485
# ± gives the standard deviation of the averaged measurements.
# Experiments:
# Conditions in all cases: concentration: 10 µM; 24 h
# HCC1569 [1] = test: cell number relative to DMSO (% of DMSO); higher = more cells (less growth inhibition / toxicity)
# In short: (§1)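 Six fields per well were imaged at ×10 after the cells were fixed in 3.7% formaldehyde and stained with a rabbit anti-H1.0 antibody, an AlexaFluor 647 secondary and DAPI. The HCC1569 and TDF cells had been plated at 800 per well in 384-well plates (RPMI, 10% FBS) and treated in triplicate with compounds at 10 µM for 24 h at 37 °C. The values are the median of replicates of H1.0 nuclear intensity or cell number, as percent of the plate control. Smoothing for positional effects was applied to HCC1569 data.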
# TDF [2] = test: as above
# In short: as §1
# TDF [3] = test: H1.0 immunofluorescence intensity relative to DMSO (% of DMSO); higher = stronger H1.0 induction, active = 120 or more
# In short: as §1
# HCC1569 [4] = test: H1.0 immunofluorescence intensity relative to DMSO (% of DMSO); higher = stronger H1.0 induction, active = 140 or more
# In short: as §1
# 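For H1.0 immunofluorescence intensity relative to DMSO in this document: TDF is a line of transformed human dermal fibroblasts of mesenchymal origin.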
# 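For cell number relative to DMSO in this document: TDF denotes transformed human dermal fibroblasts of mesenchymal origin.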
SMILES,cell number (HCC1569 [1]),cell number (TDF [2]),H1.0 immunofluorescence intensity (TDF [3]),H1.0 immunofluorescence intensity (HCC1569 [4])
"CCN1CCCC1CNC(=O)c1cc(S(N)(=O)=O)ccc1OC (single isomer, unassigned; (-)) [(-)-Sulpiride]",99.4,101,90.9 (inactive),98.5 (inactive)
NC(=O)N1c2ccccc2C=Cc2ccccc21 [Carbamazepine],101 ± 6.6,111 ± 1.5,92.6 (inactive),97 (inactive)
CCCCCCCCC=CCCCCCCCC(=O)O [9(E)-Octadecenoic acid],100,108,94.9 (inactive),101 (inactive)
CC(C)(C=O)Cc1cc(C(C)(C)C)c(O)c(C(C)(C)C)c1,109,106,92 (inactive),97.1 (inactive)
COc1ccc2cc3[n+](cc2c1OC)CCc1cc2c(cc1-3)OCO2.Cl,99.4,77.9,97.4 (inactive),101 (inactive)
NC1CCN(c2c(F)cc3c(=O)c(C(=O)O)cn(C4CC4)c3c2Cl)C1 (stereo unspecified) [Clinafloxacin],103,101,94.3 (inactive),107 (inactive)
"COc1c(O)cc2oc(-c3ccc(O)cc3)cc(=O)c2c1O [5,7-dihydroxy-2-(4-hydroxyphenyl)-6-methoxy-4H-chromen-4-one]",92.6,102,88 (inactive),106 (inactive)
COc1cc2c(cc1OC)C(=O)C(CC1CCN(Cc3ccccc3)CC1)C2.Cl.Cl (stereo unspecified) [Donepezil.HCl],101,114,95.8 (inactive),105 (inactive)
NCCS(=O)O [Hypotaurine],106,106,96.6 (inactive),88.6 (inactive)
O=C(NCCCNc1nc(Nc2cccc(NC(=O)N3CCCC3)c2)ncc1I)c1cccs1,62,42.3,114 (inactive),134 (inactive)
CC1OC(OCC2OC(Oc3c(-c4ccc(O)c(O)c4)oc4cc(O)cc(O)c4c3=O)C(O)C(O)C2O)C(O)C(O)C1O (stereo unspecified) [Rutin],107,102,91.6 (inactive),88 (inactive)
CN1CCC(=C2c3ccccc3C=Cc3ccccc32)CC1.Cl [Cyproheptadine hydrochloride],98,97.3,111 (inactive),120 (inactive)
O=c1c(O)c(-c2ccc(O)cc2)oc2cc(O)cc(O)c12 [Kaempferol],98.4,93.9,93.5 (inactive),115 (inactive)
"CCCCCCCCCCCC1N[C@H](C(=O)O)CS1 (stereo partly drawn) [(4R)-2-undecyl-1,3-thiazolidine-4-carboxylic acid]",98.7,105,95.5 (inactive),96.9 (inactive)
COC(=O)C1C(O)CCC2CN3CCc4c([nH]c5ccccc45)C3CC21.Cl (stereo unspecified),102 ± 5.1,107 ± 3.6,91.2 (inactive),100 (inactive)
C1CCC(C(CC2CCCCN2)C2CCCCC2)CC1.O=C(O)C=CC(=O)O (stereo unspecified),19,5.25,273 (active),117 (inactive)
CC1(C)CC(=O)C2=C(C1)NC(=S)NC2c1cccc(O)c1 (stereo unspecified),70.7,9.81,152 (active),118 (inactive)
CNS(=O)(=O)Cc1ccc2[nH]cc(CCN(C)C)c2c1.O=C(O)CCC(=O)O [Sumatriptan Succinate],98,106,90.9 (inactive),114 (inactive)
COc1cc2c(cc1OC)-c1cc(=Nc3c(C)cc(C)cc3C)n(C)c(=O)n1CC2.Cl [Trequinsin hydrochloride],96.4,111,85 (inactive),101 (inactive)
C[N+]1(C)C2CC(OC(=O)C(O)(c3cccs3)c3cccs3)CC1C1OC12.[Br-] (stereo unspecified) [Tiotropium Bromide],105,97.1,95.7 (inactive),114 (inactive)
CCCCCCCCC=CCCCCCCCCCCCC(=O)O [13(E)-Docosenoic acid],104,108,96 (inactive),101 (inactive)
CCCCCCCCCCCC1=C(O)C(=O)C=C(O)C1=O [Embelin],98.8,97.1,97.6 (inactive),87.3 (inactive)
Nc1c2c(nc3ccccc13)CCCC2O.O=C(O)C=CC(=O)O (stereo unspecified) [Hydroxytacrine],106,101,91.5 (inactive),101 (inactive)
COC1C(OC(N)=O)C(O)C(Oc2ccc3c(O)c(NC(=O)c4ccc(O)c(CC=C(C)C)c4)c(=O)oc3c2C)OC1(C)C.[Na+] (stereo unspecified) [Novobiocin.Na],103,112,95.7 (inactive),103 (inactive)
